The target of assay [1] is Estrogen receptor (Homo sapiens) (UniProt P03372). In words: OT_ERa_GFPERaERE_0480: Odyssey Thera (OT) 8-hour HeLa Transcription Induction Assay for Estrogen Receptor (AID 2283381; active = hit-call score of the fitted dose curve at least 0.9, where 1 is the maximum; inactive = score below 0.9). The procedure, abridged:
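GFP-ERE reporter, HeLa, 8 h exposure. Readout: fluorescence microscopy, high-content image analysis. Fit direction positive vs DMSO negative control.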

Assay [2] shares this target. Briefly: OT_ERa_GFPERaERE_0120: Odyssey Thera (OT) 2-hour HeLa Transcription Induction Assay for Estrogen Receptor (AID 2283382). An outline of the steps:
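Fluorescence microscopy read-out: inducible fluorescent protein reporter in HeLa cells, imaged 2 h post-dose. Signal increase over DMSO negative control fitted as single primary endpoint via high content image analysis.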

For assay [3], the target named is Retinoic acid receptor RXR-alpha (Homo sapiens) (UniProt P19793). Briefly: OT_NURR1_NURR1RXRa_0480: Odyssey Thera (OT) 8-hour HEK293T Protein Complementation Assay for Nurr1/retinoid X receptor (RXR) (AID 2283385). An outline of the steps: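 Read-out: fluorescence from protein-fragment complementation between Nurr1 and RXRα in human HEK293T cells, 8 h after dosing. DMSO served as negative control; increased signal counted as activity.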
Sequence of Retinoic acid receptor RXR-alpha (Homo sapiens) (P19793 whole entry, looked up, the tested form may be a part): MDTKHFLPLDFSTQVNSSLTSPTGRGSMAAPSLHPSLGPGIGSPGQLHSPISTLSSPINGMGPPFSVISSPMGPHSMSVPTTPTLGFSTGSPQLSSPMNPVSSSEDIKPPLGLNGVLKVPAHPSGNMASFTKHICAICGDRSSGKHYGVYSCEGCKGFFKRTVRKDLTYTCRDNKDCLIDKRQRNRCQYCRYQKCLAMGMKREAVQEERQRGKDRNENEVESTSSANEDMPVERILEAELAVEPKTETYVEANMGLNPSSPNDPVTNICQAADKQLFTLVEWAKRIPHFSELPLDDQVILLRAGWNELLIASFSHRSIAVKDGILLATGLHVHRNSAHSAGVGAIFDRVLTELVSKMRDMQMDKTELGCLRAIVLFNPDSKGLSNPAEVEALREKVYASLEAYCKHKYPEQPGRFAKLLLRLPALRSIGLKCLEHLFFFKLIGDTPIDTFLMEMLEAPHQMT

For assay [4] the target is unchanged. Briefly: OT_NURR1_NURR1RXRa_1440: Odyssey Thera (OT) 24-hour HEK293T Protein Complementation Assay for Nurr1/retinoid X receptor (RXR) (AID 2283386). An outline of the steps:
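Fluorescence PCA read-out; HEK293T; 24 h post-dose; bait/prey fused to reporter fragments; gain-of-signal fit vs DMSO negative control.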

The target of assay [5] is Estrogen receptor beta (Homo sapiens) (UniProt Q92731). In words: OT_ER_ERbERb_1440: Odyssey Thera (OT) 24-hour HEK293T Protein-Complementation Assay for Estrogen Receptor-beta/-beta Homodimer (AID 2283380).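 Note: scored as signal increase over DMSO baseline for both agonists and antagonists.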 The procedure, abridged: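 HEK293T cells stably expressing ER beta LBD (aa 310-547) homodimer fragment-complementation reporter, dosed 24 h. Cells formaldehyde-fixed, Draq5-stained; gain in nuclear (agonist) or nuclear plus cytoplasmic (antagonist) fluorescence versus DMSO read by laser scanning cytometry.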
Sequence of Estrogen receptor beta (Homo sapiens) (Q92731 whole entry, looked up, the tested form may be a part): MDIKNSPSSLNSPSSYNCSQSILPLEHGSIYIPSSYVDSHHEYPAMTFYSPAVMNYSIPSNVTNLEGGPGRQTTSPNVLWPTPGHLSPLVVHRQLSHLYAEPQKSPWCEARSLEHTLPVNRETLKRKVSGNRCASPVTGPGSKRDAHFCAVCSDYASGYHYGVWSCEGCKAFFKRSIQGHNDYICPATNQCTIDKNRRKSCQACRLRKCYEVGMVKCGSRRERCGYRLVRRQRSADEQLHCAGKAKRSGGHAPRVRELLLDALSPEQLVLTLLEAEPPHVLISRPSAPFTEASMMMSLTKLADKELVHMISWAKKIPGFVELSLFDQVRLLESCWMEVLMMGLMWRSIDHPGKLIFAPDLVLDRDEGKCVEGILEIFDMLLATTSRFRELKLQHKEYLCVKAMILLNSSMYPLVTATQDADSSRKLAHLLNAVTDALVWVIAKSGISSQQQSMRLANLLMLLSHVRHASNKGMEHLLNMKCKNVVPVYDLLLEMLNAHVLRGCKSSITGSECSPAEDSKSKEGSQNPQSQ

Assay [6] addresses Peroxisome proliferator-activated receptor gamma (Homo sapiens) (UniProt P37231). In words: OT_PPARg_PPARgSRC1_1440: Odyssey Thera (OT) 24-hour Protein-Complementation Assay for Peroxisome Proliferator-activated Receptor Gamma/ SRC-1 Co-activator (AID 2283388). The procedure, abridged:
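HEK293T transiently transfected with PPARg/SRC-1 split-Venus YFP fusions 48 h before dosing, then treated 24 h at 37C. Fixed cells imaged; nuclear/cytoplasmic 488 nm fluorescence ratio, gain of signal versus DMSO.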

Assay [7] shares this target. In words: OT_PPARg_PPARgSRC1_0480: Odyssey Thera (OT) 8-hour Protein-Complementation Assay for Peroxisome Proliferator-activated Receptor Gamma / SRC-1 Co-activator (AID 2283387). The procedure, abridged: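 Protein-fragment complementation in HEK293T: Venus YFP halves (residues 1-158, 159-239, mutated to IFP1/IFP2) fused to PPARg/SRC-1. 8 h exposure; N/C ratio at 488 nm; DMSO negative control.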

The target in assay [8] is Bile acid receptor (Homo sapiens) (UniProt Q96RI1). In words: OT_FXR_FXRSRC1_1440: Odyssey Thera (OT) 24-hour HEK293T Protein-Complementation Assay for Farnesoid X receptor/SRC-1 Co-activator (AID 2283384). An outline of the steps:
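Fluorescence readout, 24 h post-dose, HEK293T; FXR and SRC-1 fused to complementary reporter fragments, association reconstitutes signal. Positive-direction fit vs DMSO baseline.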

Assay [9] in a line: CEETOX_H295R_OHPREG: CeeTox H295R High-throughput Steroidogenesis Assay for OH-Pregnenolone (OHPREG) (AID 2283434; active = hit-call score of the fitted dose curve at least 0.9, where 1 is the maximum; inactive = score below 0.9). The following applies: actives raise or lower the signal. The procedure, abridged: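 H295R, 10 uM forskolin pre-stim 48 h; test chemical 48 h, 0.1% DMSO final. MTBE extraction, reverse-phase C18 HPLC-ESI+ MS/MS of medium. Gain/loss vs DMSO; viability by MTT in same wells.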

Assay [10] is described as follows: CEETOX_H295R_OHPROG: CeeTox H295R High-throughput Steroidogenesis Assay for OH-Progesterone (OHPROG) (AID 2283435; active = hit-call score of the fitted dose curve at least 0.9, where 1 is the maximum; inactive = score below 0.9). To be noted: actives raise or lower the signal. The procedure, abridged:
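HPLC-MS/MS quantification of 17alpha-hydroxyprogesterone secreted by H295R cells after 48 h chemical exposure, following 48 h 10 uM forskolin prestimulation. Gain or loss of signal fitted relative to DMSO. Viability checked by MTT in the same wells.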

Assay [11] in a line: CEETOX_H295R_ESTRADIOL: CeeTox H295R High-throughput Steroidogenesis Assay for Estradiol (AID 2283440; active = hit-call score of the fitted dose curve at least 0.9, where 1 is the maximum; inactive = score below 0.9;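 note: estradiol secreted into medium quantified by LC-MS/MS after dansyl derivatisation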). To be noted: actives raise or lower the signal. The procedure, abridged:
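H295R cells pre-stimulated 48 h with 10 uM forskolin, then exposed 48 h to chemical in 0.1% DMSO. Medium estradiol quantified by MTBE extraction, dansyl derivatisation and HPLC-MS/MS; bidirectional fit versus DMSO; MTT viability required >/=70%.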

Assay [12] can be described thus: CEETOX_H295R_ESTRONE: CeeTox H295R High-throughput Steroidogenesis Assay for Estrone (AID 2283441; active = hit-call score of the fitted dose curve at least 0.9, where 1 is the maximum; inactive = score below 0.9;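 note: estrone secreted into medium measured by LC-MS/MS after dansyl derivatization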). The following applies: actives raise or lower the signal. An outline of the steps:
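Forskolin-stimulated H295R cells are treated 48 h with chemical, and estrone in the medium is measured by LC-MS/MS. Activity is fitted in both directions relative to DMSO controls, with chemicals diluted until MTT viability reaches at least 70%.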

Assay [13] in a line: CEETOX_H295R_PROG: CeeTox H295R High-throughput Steroidogenesis Assay for Progesterone (PROG) (AID 2283442; active = hit-call score of the fitted dose curve at least 0.9, where 1 is the maximum; inactive = score below 0.9;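 note: human H295R adrenal cells primed with 10 µM forskolin before dosing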). To be noted: actives raise or lower the signal. An outline of the steps:
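H295R adrenal cells prestimulated 48 h with 10 uM forskolin, then exposed 48 h to test chemical in 0.1% DMSO. Progesterone in medium quantified by HPLC-MS/MS after MTBE extraction; viability checked by MTT in same wells.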

Records with an inconclusive call do not appear. Activity calls are given as the source filed them. Rule for the calls, unless noted: active = hit-call score of the fitted dose curve at least 0.9, where 1 is the maximum; inconclusive = response in the unintended direction; inactive = score below 0.9.

Sequence of Peroxisome proliferator-activated receptor gamma (Homo sapiens) (P37231 whole entry, looked up, the tested form may be a part): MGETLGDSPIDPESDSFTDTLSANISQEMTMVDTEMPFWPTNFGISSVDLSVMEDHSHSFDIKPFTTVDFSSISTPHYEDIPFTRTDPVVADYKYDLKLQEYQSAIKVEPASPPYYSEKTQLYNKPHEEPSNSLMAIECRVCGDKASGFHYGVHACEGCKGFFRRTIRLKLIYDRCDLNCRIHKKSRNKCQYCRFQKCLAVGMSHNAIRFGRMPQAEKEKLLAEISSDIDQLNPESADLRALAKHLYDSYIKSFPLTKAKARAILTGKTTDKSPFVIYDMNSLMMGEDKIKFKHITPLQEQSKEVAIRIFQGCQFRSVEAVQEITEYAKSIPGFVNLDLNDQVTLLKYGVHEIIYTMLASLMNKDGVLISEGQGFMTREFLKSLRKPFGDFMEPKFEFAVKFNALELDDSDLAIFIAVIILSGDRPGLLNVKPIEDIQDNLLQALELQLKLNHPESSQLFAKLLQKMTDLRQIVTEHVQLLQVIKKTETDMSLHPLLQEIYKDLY
Sequence of Bile acid receptor (Homo sapiens) (Q96RI1 whole entry, looked up, the tested form may be a part): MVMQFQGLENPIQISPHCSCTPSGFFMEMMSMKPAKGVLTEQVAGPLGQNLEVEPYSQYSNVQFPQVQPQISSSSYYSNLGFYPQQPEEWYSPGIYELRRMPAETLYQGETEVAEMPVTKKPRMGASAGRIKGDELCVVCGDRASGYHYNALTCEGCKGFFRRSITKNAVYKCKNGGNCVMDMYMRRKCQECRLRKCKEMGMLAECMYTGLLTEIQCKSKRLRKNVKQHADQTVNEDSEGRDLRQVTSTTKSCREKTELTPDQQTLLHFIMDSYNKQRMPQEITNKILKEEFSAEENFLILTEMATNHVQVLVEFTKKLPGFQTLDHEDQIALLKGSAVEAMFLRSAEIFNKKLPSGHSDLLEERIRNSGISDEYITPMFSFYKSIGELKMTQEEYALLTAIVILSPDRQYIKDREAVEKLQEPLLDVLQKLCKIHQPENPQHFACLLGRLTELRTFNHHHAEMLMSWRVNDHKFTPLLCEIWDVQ
Sequence of Estrogen receptor (Homo sapiens) (P03372 whole entry, looked up): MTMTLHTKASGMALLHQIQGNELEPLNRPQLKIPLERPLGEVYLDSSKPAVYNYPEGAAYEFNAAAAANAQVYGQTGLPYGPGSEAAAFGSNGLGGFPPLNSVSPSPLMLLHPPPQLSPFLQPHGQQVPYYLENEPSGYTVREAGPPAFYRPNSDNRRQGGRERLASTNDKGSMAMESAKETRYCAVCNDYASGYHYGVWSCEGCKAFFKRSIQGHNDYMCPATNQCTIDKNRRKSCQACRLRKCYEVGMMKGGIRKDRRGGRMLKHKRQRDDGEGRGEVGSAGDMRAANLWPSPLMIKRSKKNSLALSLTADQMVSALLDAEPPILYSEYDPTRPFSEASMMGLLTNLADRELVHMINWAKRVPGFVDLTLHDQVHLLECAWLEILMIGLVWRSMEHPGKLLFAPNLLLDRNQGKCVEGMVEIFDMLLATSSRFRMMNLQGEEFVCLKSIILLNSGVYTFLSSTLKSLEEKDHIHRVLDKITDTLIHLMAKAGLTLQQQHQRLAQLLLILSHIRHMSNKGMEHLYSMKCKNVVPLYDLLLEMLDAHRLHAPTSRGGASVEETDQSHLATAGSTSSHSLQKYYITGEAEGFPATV

As for `CC(C)(C)C(=O)c1ccccc1`, the result in assay [1], in assay [2], in assay [3] and in [4] was inactive.
As for `C=CC(C)(O)CCC=C(C)CCC=C(C)C` (stereo not given), the compound was classed as inactive in assay [5], in assay [3] and in assay [6]. Also, the AC50 in assay [4] was 50 µM (active).
Consider `NCCNCCN`, for which the call in assay [5], in [4], in assay [7] and in assay [6] was inactive.
`NCCCN1CCOCC1`: the call in assay [5], in assay [1], in [2], in assay [3], in assay [7] and in [6] was inactive.
In the case of `COc1ccc(O)cc1`, the call in assay [5], in assay [7] and in assay [6] was inactive. In addition, the AC50 in assay [4] was 44.6 µM (active).
Regarding `c1ccc2[nH]ccc2c1`, the result in [5], in assay [3], in assay [4], in assay [7] and in assay [6] was inactive.
Regarding `CC1(C)[C@@H]2CC[C@@]1(C)[C@H](O)C2`, the compound was called inactive in assay [5], in assay [3] and in [4].
In the case of `c1ccc(CCCc2ccccn2)cc1`, the outcome in assay [1], in assay [2], in assay [8], in assay [3], in [7] and in assay [6] was inactive. Further, the call in assay [9], in assay [10], in [11] and in assay [12] was inactive. Moreover, the AC50 in assay [13] is 50 µM (active).
For `CN(C)CCCN`, the call in assay [1], in [2], in [8], in [4], in [7] and in assay [6] was inactive.
As to `O=C(O)CCCCCCCC(=O)O`, the compound was called inactive in assay [5], in assay [4], in [7] and in assay [6].
As for `CCN(CC)c1ccc(C(=C2C=CC(=[N+](CC)CC)C=C2)c2ccc(S(=O)(=O)O)cc2S(=O)(=O)[O-])cc1`, the call in assay [5], in assay [7] and in [6] was inactive.
On to `CC(=O)OCCC(C)CC(C)(C)C` (stereo not given), for which the outcome in [1], in assay [2], in assay [8], in assay [4], in assay [7] and in [6] was inactive.
As to `CC(C)(N)CO`, the compound was classed as inactive in assay [5], in assay [1], in assay [2], in assay [8], in assay [7] and in [6].
`CCCCCCCCCCCCCC(=O)O`: the outcome in assay [5], in [1], in assay [2], in [4], in assay [7] and in [6] was inactive. Further, the AC50 in [8] is 81.8 µM (active).
Take `CC1(C)C(=O)N(Br)C(=O)N1Cl`: the result in [5], in assay [7] and in [6] was inactive.
As to `O=C(Oc1ccccc1)c1ccc(O)cc1`, the concentration at half-maximal activity (AC50) in [5] is 4.86 µM (active). The compound was called inactive in assay [4], in assay [7] and in assay [6].

The record behind these values is PubChem BioAssay (EPA / NIEHS).
